In the test the target is Interleukin-8 (IL8, CXCL8), C-terminal His-tagged (Homo sapiens, UniProt P10145 SEQ:1-72). The experiment in a line: competition; competition TR-FRET; G18U. Conditions: tags: C-terminal 6xHis (Sino Biological); ssRNA; 2'-F G, 2'-OMe A/C/U, 5' C6NH2, 3' idT. The method, then: To better understand the sequence requirements and to confirm the stem structures of members of the Aptamer 3 family as determined from sequence covariation analysis from both the primary and secondary (degenerate) selections, a series of variants which included mutations and deletions to the predicted stems were synthesized and screened (Table 24). Activity of each of these variants were tested using a time resolved competition TR-FRET assay in which the labeled parent Aptamer 3 was competed with increasing concentrations of unlabeled variants for binding to IL8 (FIG. 14). Briefly, 2-fold dilutions of thermally equilibrated aptamers were made in TR-FRET Buffer (50 mM MOPS, pH 7.4, 125 mM NaCl, 5 mM KCl, 50 μM CHAPS, 0.1 mg/mL BSA, 1 mM CaCl₂, and 1 mM MgCl₂). 5 μL of aptamer or control solution was added to 5 μl mix of 10 nM C-terminal His-tagged-IL8, 60 nM ALEXA FLUOR® 647-labeled Aptamer, and 5 nM anti-His-Eu (Perkin Elmer) in a black wall low volume 384 well plate (Greiner). For control, 5 μl of 1000-fold excess of unlabeled parent aptamer or 5 μl TR-FRET buffer alone was added to the mix of ALEXA FLUOR® 647-labeled aptamer, His-IL8, and anti-His-Eu. The plate was covered with a plate seal and subsequently incubated in the dark for 1 hour at room temperature. The plate was read on a Biotek CYTATION™ 5 plate reader. […]
(In general: TR-FRET usually uses a lanthanide donor and a delayed reading to cut background.)
For the sequence UGAUGACGGUAGAUUACUGGUAGAGUGACCGCAUCU, the binding signal is > 10 fold worse than Aptamer 3.
